The subject of assay [1] is Wnt5a (protein binding on small-molecule microarray). Nature of the assay: Wnt5a binders on small-molecule microarray, primary screen, biophysical, 635/667 nm fluorescence (AID 1142).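 Further: fluorescence read at 667 nm with signal to noise per printed feature.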 The following applies: 635 nm fluorescence, higher = more signal.
Assay [2] is described as follows: cell viability in Huh7 cells, primary screen, cytotoxicity control for HCV replication inhibitor project, CellTiter-Glo luminescence, basal, 48 h (AID 1143).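 Further: Huh7 hepatoma cells carrying a hepatitis C replication reporter with no stimulus; test concentration not given here.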 The following applies: Huh7 HCV replicon, higher = more signal, called active from +8 up or from −8 down.
The nature of assay [3]: P. aeruginosa biofilm formation inhibitors, primary screen, PAO1 strain, BacTiter-Glo luminescence, LB-PBS (AID 1144). The following applies: 12 h, higher = more signal.
Assay [4] can be described thus: CREB reporter modulators without forskolin, primary screen, cell-based, PC12, CRE-LacZ reporter, unstimulated (AID 1145). Conditions: no forskolin, luminescence, 4.5 h, higher = more signal, called active from +8 up or from −8 down.
Assay [5] is described as follows: CREB reporter modulators under forskolin, primary screen, cell-based, PC12, CRE-LacZ reporter, forskolin-stimulated (AID 1146).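 Further: PC12 cells with 6xCRE LacZ reporter stimulated by forskolin 10 µM; beta-galactosidase reporter signal reflecting CREB driven transcription.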 Conditions: luminescence, 4.5 h, higher = more signal, called active from +8 up or from −8 down.
In assay [6] the target is Streptavidin (Streptomyces avidinii) (UniProt P22629). As to the kind of experiment: streptavidin binders on small-molecule microarray, primary screen, artefact control for SMM compound annotation, biophysical, 635/667 nm fluorescence (AID 1147).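 Further: signal reflects streptavidin binding to arrayed compounds as a control protein.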 The following applies: streptavidin binding, higher = more signal.
Streptavidin (Streptomyces avidinii), sequence (P22629 whole entry, looked up): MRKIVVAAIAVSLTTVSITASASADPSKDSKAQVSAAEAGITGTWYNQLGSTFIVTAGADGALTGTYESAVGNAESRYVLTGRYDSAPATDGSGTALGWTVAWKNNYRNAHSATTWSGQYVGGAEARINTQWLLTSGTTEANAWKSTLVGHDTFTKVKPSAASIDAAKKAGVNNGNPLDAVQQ
Assay [7] is described as follows: small-molecule binders of probe aInhba, primary screen, biochemical, small-molecule microarray, 635/667 nm fluorescence (AID 1148).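 Further: score merges 667nm spot fluorescence with signal-to-noise for antibody binding to printed compounds.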 Conditions: higher = more signal.
Assay [8] has as its target Torsin-1A (Homo sapiens) (UniProt O14656). Nature of the assay: torsin A binders from cell lysate, primary screen, small-molecule microarray, wild-type, 635/667 nm (AID 1149). Conditions: COS7 hTOR1A-WT lysate, 635 nm fluorescence, higher = more signal.
Assay [9] shares this target. Nature of the assay: small-molecule binders of mutant TOR1A in lysate, primary screen, cell lysate, small-molecule microarray, COS7 lysate, 635/667 nm fluorescence (AID 1150).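 Further: score pools 667 nm emission and signal to noise measuring lysate protein binding.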 The following applies: COS7 hTOR1A mutant lysate, 635 nm fluorescence, higher = more signal.
The subject of assay [10] is Sonic hedgehog protein (Shh). As to the kind of experiment: small-molecule binders of Shh protein, primary screen, biochemical, small-molecule microarray, 635/667 nm fluorescence (AID 1151).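 Further: Shh protein binding to compounds spotted on small-molecule microarray slides; score combines spot fluorescence intensity with signal-to-noise across triplicate slides.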 The following applies: small-molecule microarray binding, 635 nm fluorescence; higher = more signal.
A short description of assay [11]: E. coli DRC41 culture turbidity changes, primary screen, E. coli filamentation inducer project, strain DRC41, OD650, 48 h (AID 1152).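 Further: E. coli MC1000 strain DRC41 lacking acrAB efflux pump and sulA.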 Conditions: E. coli DRC41 (acrAB sulA), higher = more signal, called active from +8 up or from −8 down.
The nature of assay [12]: small-molecule binders of probe aLefty1, primary screen, biochemical, small-molecule microarray, 635/667 nm fluorescence (AID 1153).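 Further: score merges spot fluorescence with signal-to-noise ratio from the scanned slide images.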 Conditions: higher = more signal.
Assay [13] in a line: PSAC antagonists in infected red cells, primary screen, cell-based, P. falciparum Indochina, OD700, 1 h (AID 1154). Conditions: P. falciparum Indochina infected RBC osmotic lysis, higher = more signal, called active from +8 up or from −8 down.
The nature of assay [14]: PSAC antagonists in infected red cells, primary screen, cell-based, P. falciparum Indochina, OD700, 2 h (AID 1155).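 Further: lysis reports solute entry through the parasite surface anion channel PSAC; channel blockers reduce lysis of infected cells.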 Conditions: P. falciparum Indochina infected erythrocytes, osmotic lysis OD700; higher = more signal, called active from +8 up or from −8 down.
The nature of assay [15]: osmotic lysis modulators in infected erythrocytes, primary screen, PSAC antagonist project, cell-based, P. falciparum Indochina, OD700, 3 h (AID 1156). The following applies: higher = more signal, called active from +8 up or from −8 down.
Assay [16] is described as follows: PSAC antagonists in infected red cells, primary screen, cell-based, P. falciparum Indochina, OD700, 18 h (AID 1157). The following applies: P. falciparum Indochina infected erythrocytes, osmotic lysis OD700, 18 h; higher = more signal, called active from +8 up or from −8 down.
The nature of assay [17]: modulators of S6 phosphorylation in cells, primary screen, cell-based, A549, cytoblot, luminescence, serum-stimulated (AID 1158).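 Further: serum-stimulated A549 lung adenocarcinoma cells; signal is phosphorylated S6 detected by cytoblot immunostaining with HRP secondary.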 Conditions: A549 phospho-S6 cytoblot, 5 h, higher = more signal.
The target in assay [18] is NADPH oxidase 2 (Homo sapiens) (UniProt P04839). As to the kind of experiment: NOX2-dependent H2O2 signal modulators, primary screen, NOX inhibitor project, cell-based, HEK293-NOX2, PMA-stimulated, Amplex Red fluorescence (AID 1159). Further: test concentration not given here. Conditions: 45 min, higher = more signal, called active from +8 up or from −8 down.
NADPH oxidase 2 (Homo sapiens), sequence (P04839 whole entry, looked up): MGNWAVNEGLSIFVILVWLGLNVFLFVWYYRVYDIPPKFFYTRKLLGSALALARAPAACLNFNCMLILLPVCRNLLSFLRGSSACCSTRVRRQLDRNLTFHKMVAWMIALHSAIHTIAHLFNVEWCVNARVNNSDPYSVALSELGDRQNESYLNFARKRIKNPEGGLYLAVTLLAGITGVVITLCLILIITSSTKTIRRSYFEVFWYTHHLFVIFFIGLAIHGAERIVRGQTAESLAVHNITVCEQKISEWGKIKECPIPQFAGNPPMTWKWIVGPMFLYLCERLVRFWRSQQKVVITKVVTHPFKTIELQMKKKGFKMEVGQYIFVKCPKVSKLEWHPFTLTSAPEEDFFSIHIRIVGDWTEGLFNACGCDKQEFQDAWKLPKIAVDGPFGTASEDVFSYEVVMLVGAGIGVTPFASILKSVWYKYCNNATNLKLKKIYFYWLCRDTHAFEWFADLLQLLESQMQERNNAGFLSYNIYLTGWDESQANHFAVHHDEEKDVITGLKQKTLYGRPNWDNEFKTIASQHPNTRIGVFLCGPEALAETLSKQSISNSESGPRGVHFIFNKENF
The target in assay [19] is NADPH oxidase 4 (Homo sapiens) (UniProt Q9NPH5). As to the kind of experiment: NOX4-dependent H2O2 signal modulators, primary screen, NOX inhibitor project, cell-based, HEK293-NOX4, tetracycline-induced, Amplex Red fluorescence (AID 1160). The following applies: 45 min, higher = more signal, called active from +8 up or from −8 down.
NADPH oxidase 4 (Homo sapiens), sequence (Q9NPH5 whole entry, looked up): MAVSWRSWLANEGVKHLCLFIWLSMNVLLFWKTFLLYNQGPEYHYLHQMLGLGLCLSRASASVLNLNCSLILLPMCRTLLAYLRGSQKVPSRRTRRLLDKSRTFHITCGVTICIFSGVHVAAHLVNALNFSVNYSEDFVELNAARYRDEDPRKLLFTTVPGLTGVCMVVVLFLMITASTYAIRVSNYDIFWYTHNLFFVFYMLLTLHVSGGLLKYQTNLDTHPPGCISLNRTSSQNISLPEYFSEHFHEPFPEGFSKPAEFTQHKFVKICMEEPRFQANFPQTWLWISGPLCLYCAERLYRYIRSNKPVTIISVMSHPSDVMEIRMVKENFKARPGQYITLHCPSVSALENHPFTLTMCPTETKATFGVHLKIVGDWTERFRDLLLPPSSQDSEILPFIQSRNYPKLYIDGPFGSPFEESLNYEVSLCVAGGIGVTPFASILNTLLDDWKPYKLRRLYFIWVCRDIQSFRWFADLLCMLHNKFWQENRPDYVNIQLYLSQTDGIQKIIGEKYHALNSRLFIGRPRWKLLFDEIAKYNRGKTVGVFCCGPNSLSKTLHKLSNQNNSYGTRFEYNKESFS
In assay [20] the target is NADPH oxidase 5 (Homo sapiens) (UniProt Q96PH1). Nature of the assay: NOX5-dependent H2O2 signal modulators, primary screen, NOX inhibitor project, cell-based, HEK293-NOX5, Amplex Red fluorescence (AID 1161). The following applies: HEK293-NOX5, ionomycin, 45 min, higher = more signal.
NADPH oxidase 5 (Homo sapiens), sequence (Q96PH1 whole entry, looked up): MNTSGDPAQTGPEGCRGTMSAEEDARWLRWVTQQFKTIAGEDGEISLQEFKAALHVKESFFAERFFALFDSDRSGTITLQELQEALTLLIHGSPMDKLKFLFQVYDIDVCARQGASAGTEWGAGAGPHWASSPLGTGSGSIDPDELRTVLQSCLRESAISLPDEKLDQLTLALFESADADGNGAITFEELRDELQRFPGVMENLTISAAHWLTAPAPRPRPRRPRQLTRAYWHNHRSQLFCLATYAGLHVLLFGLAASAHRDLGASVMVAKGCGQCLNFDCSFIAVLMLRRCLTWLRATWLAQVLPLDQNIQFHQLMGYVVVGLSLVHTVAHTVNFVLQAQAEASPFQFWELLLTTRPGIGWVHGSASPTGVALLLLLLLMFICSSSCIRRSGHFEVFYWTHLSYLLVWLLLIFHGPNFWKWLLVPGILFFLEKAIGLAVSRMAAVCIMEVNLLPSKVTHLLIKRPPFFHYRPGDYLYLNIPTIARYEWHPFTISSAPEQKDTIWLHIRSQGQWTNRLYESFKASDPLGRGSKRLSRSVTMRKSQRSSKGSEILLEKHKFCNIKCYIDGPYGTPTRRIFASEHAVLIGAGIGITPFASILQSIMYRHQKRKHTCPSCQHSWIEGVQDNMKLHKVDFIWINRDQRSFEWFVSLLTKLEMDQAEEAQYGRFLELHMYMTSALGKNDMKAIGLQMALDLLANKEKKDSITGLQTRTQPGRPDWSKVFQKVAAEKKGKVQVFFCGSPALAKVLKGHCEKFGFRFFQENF

These results are taken from PubChem BioAssay.

Each structure is given as a SMILES string. Calls of active or inactive are those of the source. Unless noted, how the calls were made is not given here.

Torsin-1A (Homo sapiens), sequence (O14656 whole entry, looked up): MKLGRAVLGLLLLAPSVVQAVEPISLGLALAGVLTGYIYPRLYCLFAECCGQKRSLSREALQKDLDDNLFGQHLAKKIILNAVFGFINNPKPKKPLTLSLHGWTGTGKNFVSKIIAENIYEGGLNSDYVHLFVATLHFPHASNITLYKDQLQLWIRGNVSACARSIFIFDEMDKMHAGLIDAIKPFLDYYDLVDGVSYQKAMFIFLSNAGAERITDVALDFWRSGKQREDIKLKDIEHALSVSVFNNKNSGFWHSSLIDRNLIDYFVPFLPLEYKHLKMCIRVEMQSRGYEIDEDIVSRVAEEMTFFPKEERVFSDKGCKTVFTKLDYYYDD

For the compound `CC(C)[C@@H](OCc1ccccc1)[C@H](C)C=NO[C@H](C)c1cn([C@@H]2COC[C@H]2O)nn1`, the composite z-score in assay [1] was 0.31; in assay [6] it was 0.0286; in [7] it was -0.0843; with Torsin-1A (Homo sapiens) [8] it was 1.4; with Torsin-1A (Homo sapiens) [9] it was 1.56; in [10], 0.371. This compound came in with a composite z-score in assay [12] of -0.111. For the same compound, the z-score in assay [2] is -0.703 (inactive); in assay [3], 1.28 (inactive); in assay [4], 0.927 (inactive); in [5], -0.379 (inactive); in assay [11], 0.112 (inactive); in assay [13], 0.551 (inactive). For the same compound, the z-score is -0.119 (inactive) in assay [14]; -0.541 (inactive) in [15]; 0.172 (inactive) in assay [16]; -0.995 in assay [17]; 0.542 (inactive) in assay [18]; 0.827 (inactive) in assay [19]. This compound also showed a z-score in assay [20] of 0.704.

For the compound `Cc1ccc2[nH]c3nc(CCCn4ccnc4-c4ccccc4)nnc3c2c1`, the composite z-score in assay [1] was 0.181; in assay [6], 0.857; in [7] it was 0.157; with Torsin-1A (Homo sapiens) [8], 0.443; with Torsin-1A (Homo sapiens) [9], 0.807; in [10], 1.18. In assay [12], this compound came in with a composite z-score of 0.0072. The z-score in [2] is -0.317 (inactive); in assay [3], 0.892 (inactive); in assay [4], -0.435 (inactive); in assay [5], -0.815 (inactive); in [11], 0.369 (inactive); in [13] it was 8.16 (active). For the same compound, the z-score was 0.751 (inactive) in assay [14]; 0.632 (inactive) in assay [15]; 0.322 (inactive) in [16]; -0.903 in assay [17]; -0.137 (inactive) in assay [18]; -0.375 (inactive) in assay [19]. For the same compound, the z-score in assay [20] is -1.14.

Take `CCOC(=O)[C@H](CC(C)C)NC(=O)CCC1CC(OC(=O)NCc2ccc3c(c2)OCO3)CC2(CCCC(COC(=O)NCCOc3ccccc3)O2)O1` (stereo not given in full): the composite z-score in [1] was 0.278; in [6], 0.282; in assay [7] it was -0.0719; in the assay with Torsin-1A (Homo sapiens) [8], 0.314; with Torsin-1A (Homo sapiens) [9], 0.387; in assay [10], 1.87. This compound gave a composite z-score in assay [12] of 0.0882. Moreover, the z-score was -0.705 (inactive) in assay [2]; -0.393 (inactive) in assay [3]; 0.293 (inactive) in [4]; 0.179 (inactive) in assay [5]; -0.832 (inactive) in assay [11]; 0.339 (inactive) in assay [13]. Besides, the z-score in assay [14] is -0.35 (inactive); in assay [15] it was -0.118 (inactive); in [16] it was -0.193 (inactive); in assay [17], 0.128; in assay [18], 1.02 (inactive); in assay [19], -1.63 (inactive). Also, the z-score in assay [20] is -0.0957.

Turning to `C[C@]12CCC3c4ccc(OCC5CO5)cc4CCC3C1CC[C@@H]2O` (stereo not given in full), the composite z-score was 0.201 in assay [1]; 0.699 in assay [6]; 0.0561 in assay [7]; 0.114 with Torsin-1A (Homo sapiens) [8]; 0.241 with Torsin-1A (Homo sapiens) [9]; -0.0357 in [10]. The composite z-score in assay [12] is -0.0011. Besides, the z-score is -1.78 (inactive) in assay [2]; -0.168 (inactive) in assay [3]; 2.75 (inactive) in assay [4]; 0.806 (inactive) in assay [5]; -0.186 (inactive) in assay [11]; 24.3 (active) in assay [13]. In addition, the z-score is 7.31 (inactive) in [14]; 0.269 (inactive) in assay [15]; 0.663 (inactive) in [16]; 0.25 in [17]; 1.44 (inactive) in assay [18]; -1.42 (inactive) in assay [19]. For the same compound, the z-score in assay [20] was -1.74.

`CC(=O)OC[C@H]1O[C@@H](ON=C(C)CCN2CCCCc3nc(C)c(C)cc32)[C@H](OC(C)=O)[C@@H](OC(C)=O)[C@@H]1OC(C)=O`: the composite z-score in assay [1] is 0.752; in assay [6], -0.452; in [7] it was 0.144; with Torsin-1A (Homo sapiens) [8], 0.987; with Torsin-1A (Homo sapiens) [9] it was 1.12; in assay [10] it was 1.64. In assay [12], this compound registered a composite z-score of -0.0601. Further, the z-score in [2] is -2.39 (inactive); in assay [3], 0.0375 (inactive); in [4] it was 2.32 (inactive); in assay [5], -0.494 (inactive); in assay [11] it was -0.998 (inactive); in [13], -0.323 (inactive). The z-score was -0.558 (inactive) in [14]; 1.16 (inactive) in assay [15]; -1.5 (inactive) in [16]; 0.314 in assay [17]; -1.31 (inactive) in [18]; -1.24 (inactive) in assay [19]. In [20], this compound showed a z-score of -2.54.

In the case of `CCc1cc2c(nc1CC)CCN(CCC(C)=NOC[C@@H](C)[C@H](OCc1ccccc1)C(C)C)C2`, the composite z-score in assay [1] is -0.608; in assay [6], -1.39; in assay [7], -0.302; with Torsin-1A (Homo sapiens) [8], -0.94; in the assay with Torsin-1A (Homo sapiens) [9], -1.22; in assay [10], -0.267. The composite z-score in assay [12] was -1.28. Besides, the z-score in [2] was -1.09 (inactive); in assay [3], 0.241 (inactive); in [4], 0.387 (inactive); in assay [5], 0.113 (inactive); in [11], -0.64 (inactive); in assay [13], 1.29 (inactive). The z-score in assay [14] is -2.02 (inactive); in [15], 0.513 (inactive); in [16] it was -2.16 (inactive); in [17], 1.35; in assay [18], -2.3 (inactive); in assay [19] it was -0.642 (inactive). In assay [20], this compound registered a z-score of -4.09.

On to `O=C1[C@H]2[C@H]3[C@H](O)[C@H](O)CC(=NO[C@@H]4O[C@H](CO)[C@@H](O)[C@H](O)[C@H]4O)[C@@H]3CC[C@H]2C(=O)N1c1cccc(Oc2ccccc2)c1`, for which the composite z-score was 0.0469 in [1]; 0.532 in assay [6]; -0.0504 in [7]; 0.787 with Torsin-1A (Homo sapiens) [8]; 0.0995 in the assay with Torsin-1A (Homo sapiens) [9]; 0.828 in assay [10]. In addition, in [12], the composite z-score is -0.0967. Besides, the z-score in [2] is 0.353 (inactive); in assay [3], -0.774 (inactive); in [4], 0.967 (inactive); in [5] it was 0.314 (inactive); in assay [11] it was -0.192 (inactive); in assay [13], -0.612 (inactive). The z-score in [14] is -0.0313 (inactive); in assay [15] it was 0.271 (inactive); in assay [16], 0.0606 (inactive); in assay [17], -0.263; in assay [18] it was 0.614 (inactive); in assay [19], 1.02 (inactive). In addition, the z-score in assay [20] is 0.544.

`COC(=O)[C@H](C)NC(=O)CCC1CC(OC(=O)NCCc2ccc(F)cc2)CC2(CCCC(COC(=O)NCC3CCCCC3)O2)O1` (stereo not given in full): the composite z-score is 0.374 in assay [1]; 0.915 in assay [6]; -0.0963 in [7]; -0.0051 with Torsin-1A (Homo sapiens) [8]; 0.348 in the assay with Torsin-1A (Homo sapiens) [9]; 0.886 in assay [10]. The same compound registered a composite z-score in [12] of -0.0464. In addition, the z-score in [2] was -2.59 (inactive); in [3], 0.0852 (inactive); in assay [4], 0.819 (inactive); in assay [5], 0.676 (inactive); in assay [11], -0.56 (inactive); in assay [13], 0.731 (inactive). In addition, the z-score is -0.391 (inactive) in assay [14]; 0.701 (inactive) in [15]; -0.957 (inactive) in [16]; 1.77 in [17]; -0.763 (inactive) in [18]; -1.47 (inactive) in assay [19]. This compound returned a z-score in [20] of -1.68.
